Compound activity from PubChem.
CYP2C19 inhib = human CYP2C19 inhibition; P33261; CYP2C19 Supersomes, luciferin-H EGE luminescence, 30 min; inhibition, % at 5 µM; hit rate 21% among 96,000;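 active = CYP2C19 inhibition above a set limit at 5 µM in the primary screen, cut at about 50% in these data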;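 note: plate controls were negative control wells for no effect and 2.5 mM tranylcypromine positive control for full effect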
CYP2C9 activ = CYP2C9 (human) activation; hit rate 1.4% among 96,000; activation factor at 5 µM; AID 1024; recombinant CYP2C9, luciferin-H conversion, luminescence; hits give high values; factor 1 = untreated enzyme, 0 = blocked; P11712;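 active = activation factor of 2 or more for CYP2C9 at a 5 µM dose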;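 note: 0 = sulfaphenazole-blocked wells and 1 = vehicle-only wells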
Target sequence (P11712 whole entry, looked up): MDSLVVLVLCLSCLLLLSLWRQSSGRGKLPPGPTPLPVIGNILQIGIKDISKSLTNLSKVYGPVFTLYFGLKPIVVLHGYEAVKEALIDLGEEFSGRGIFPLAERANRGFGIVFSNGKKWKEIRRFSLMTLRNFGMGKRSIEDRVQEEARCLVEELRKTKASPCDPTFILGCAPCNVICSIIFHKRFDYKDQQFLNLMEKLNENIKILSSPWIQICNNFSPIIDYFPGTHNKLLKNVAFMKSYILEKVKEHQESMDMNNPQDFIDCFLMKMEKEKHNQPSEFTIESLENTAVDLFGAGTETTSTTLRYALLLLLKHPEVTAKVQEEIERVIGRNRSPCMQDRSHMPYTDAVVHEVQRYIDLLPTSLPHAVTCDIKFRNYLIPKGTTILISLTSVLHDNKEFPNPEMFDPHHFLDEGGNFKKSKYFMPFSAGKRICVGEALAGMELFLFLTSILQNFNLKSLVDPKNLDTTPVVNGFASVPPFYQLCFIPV
EphB4 ephrin blk = EphB4-ephrin-B2 interaction antagonism; AID 720; EphB4 LBD / TNYL-RAW-Alexa532 peptide, fluorescence polarization; hit rate 0.15% among 97,000; inhibition, % at 7 µM;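 active = inhibition above the screen-wide mean inhibition plus 3 SD, cut at about 15% in these data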;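 note: 0% = DMSO wells and 100% = excess unlabeled TNYL-RAW peptide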
CYP2C9 inh = blocks human cytochrome P450 2C9. CYP2C9 Supersomes, luciferin-H conversion, luminescence. inhibition, % at 5 µM. hit rate 20% among 96,000. AID 777;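 active = blocking of liver enzyme CYP2C9 beyond about 50% at 5 µM, limit read from the data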
CYP2C19 act = cytochrome P450 2C19 (human) activation. AID 1025. 96,000 tested, under 10 active. activation factor at 5 µM. recombinant CYP2C19, luciferin-H EGE luminescence; hits give high values; 0 = fully inhibited enzyme, 1 = untreated enzyme;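 active = activation factor of at least 2 at 5 µM in the primary screen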;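 note: 0 = wells with 2.5 mM tranylcypromine and 1 = vehicle-only wells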
Starred values were filed as active, the others as inactive; . = no result shown. Sampled rows, rich in hits. Any-hit rate of the full collection: about 27%.

SMILES | CYP2C19 inhib | CYP2C9 activ | EphB4 ephrin blk | CYP2C9 inh | CYP2C19 act
Cc1cccc(NS(=O)(=O)c2c(C)n[nH]c2C)c1 | 68.3* | 0.2 | -2.3 | 79.0* | 0.3
CCOC(=O)c1cnc(SC)nc1Oc1cccc(NS(=O)(=O)c2ccc(F)cc2)c1 | 25.6 | 0.2 | 0.1 | 76.9* | 0.7
Cc1cc2n(n1)SC(Nc1cccc3ccccc13)N2 (stereo not drawn) | . | . | 4.0 | . | .
C=CCn1c(=S)[nH]c2ccccc2c1=O | . | . | 0.7 | . | .
CCCSc1cc(N2CCOCC2)nc(-c2ccccc2Cl)n1 | 9.0 | 0.4 | 9.3 | 57.4* | 0.9
Cn1c(=O)n(Cc2ccccc2F)c2ccccc21 | 70.4* | 0.6 | 2.2 | 35.1 | 0.3
COc1ccc([N+](=O)[O-])cc1/C=N/NC(=O)/C(=C\c1cccs1)NC(=O)c1ccccc1 | 37.9 | 0.8 | -1.1 | 24.6 | 0.6
Cn1c2c(c(=O)n(C)c1=O)C1c3cc(Cl)ccc3OCC1CO2 (stereo not drawn) | 69.0* | 0.9 | 3.8 | 6.6 | 0.3
CCCn1nnc(NC(=O)c2cc(Br)ccc2OC)n1 | 74.3* | 3.6* | -7.4 | -260.5 | 0.3
COc1ccc(OC)c(C2=Nn3c(nnc3C3CCCCC3)SC2)c1 | 93.5* | 0.2 | -1.6 | 77.9* | 0.1
CC1(C)C(=O)OC(c2ccccc2)C2(CCCC2)C1=O (stereo not drawn) | 90.3* | 0.8 | 2.1 | 21.4 | 0.1
Cc1cc(NCCCn2ccnc2)n2ncc(-c3ccc(Cl)cc3)c2n1 | 74.5* | 0.1 | 0.7 | 87.3* | 0.3
CCCC(=O)Nc1cc(=O)n(C)c(=O)n1C | 5.0 | 0.8 | -12.4 | 16.9 | 0.9
Cc1noc(C)c1CSc1nc2[nH]ncc2c(=O)n1-c1ccccc1 | . | . | 3.2 | . | .
CCOc1ccccc1NC(=O)CN(c1ccc(C)cc1)S(=O)(=O)c1c(C)noc1C | 99.1* | 0 | -5.7 | 95.8* | 0
CCOC(=O)CSc1cc(CS(=O)c2ccc(Cl)cc2)nc(-c2ccccc2)n1 (stereo not drawn) | 100.2* | 0.1 | -4.6 | 85.2* | 0
CCn1ncc(C2=NOC(C(=O)Nc3ccc4c(c3)OCO4)C2)c1C (stereo not drawn) | 55.7* | 0.7 | . | 28.3 | 0.4
O=C(CCCN1Cc2ccccc2C1)c1ccc(F)cc1 | 46.2 | 1 | 4.8 | -4.0 | 0.5
O=c1/c(=C/c2ccccn2)sc2n1CN(c1ccccc1)CN=2 | 9.3 | 0.7 | -0.9 | 30.6 | 0.9
CCN(CCCNC(=O)CNC(=O)Cn1cnc2ccccc2c1=O)c1ccccc1 | 19.8 | 0.8 | . | 21.6 | 0.8
Cc1ccc(Cl)cc1N(CC(=O)N1CCCCCC1)S(C)(=O)=O | 27.0 | 1 | 0.0 | -1.9 | 0.7
O=C(O)CCN1CCc2ccccc21 | -5.8 | 1.1 | 8.8 | -12.8 | 1.1
CCCc1nnc(SCC(=O)N2CCOCC2)n1Cc1ccco1 | 5.3 | 1 | -1.0 | -4.1 | 0.9
CCOC(=O)N1CCC(NC(=O)Cn2c3ccccc3c3cn[nH]c(=O)c32)CC1 | 6.0 | 1 | . | 1.3 | 0.9
Cc1cc(N2CCOCC2)nc(SCC(=O)c2ccc(Cl)cc2)n1 | 79.9* | 0.8 | 4.5 | 23.1 | 0.2
SMILES | CYP2C19 inhib | CYP2C9 activ | EphB4 ephrin blk | CYP2C9 inh | CYP2C19 act
CC(C)C(=O)NCCc1nc2ccccc2n1C | 19.9 | 1 | -5.6 | 1.3 | 0.8
COc1ccc(OC)c(N(CC(=O)Nc2cccnc2)S(C)(=O)=O)c1 | 55.7* | 0.7 | -2.5 | 32.6 | 0.4
CCOC(=O)C1=C(C)N(c2nonc2NC(C)=O)C(N)=C(C#N)C1c1ccccc1F (stereo not drawn) | 72.8* | 0.3 | 15.3 | 72.9* | 0.3
CCOC(=O)C(NCc1ccccc1)(NC(=O)c1ccccc1)C(F)(F)F (stereo not drawn) | 52.1* | 0.6 | -0.8 | 36.7 | 0.5
Cc1cc(C)nc(Nc2n[nH]c(-c3ccccc3Br)n2)n1 | 18.5 | 0.3 | -8.3 | 74.4* | 0.8
COc1cccc(NC(=O)CSc2nnc(-c3cccs3)n2C)c1 | 24.1 | 0.9 | 8.4 | 11.3 | 0.8
CC(C)(C)NC(=O)C(c1cccs1)N(CC1CCCO1)C(=O)Cn1nnc(-c2cccs2)n1 (stereo not drawn) | 2.1 | 1 | -12.2 | -2.7 | 1
Cc1cccc(CC2CC(=O)N(C3CCCCC3)C2=O)c1 (stereo not drawn) | 98.6* | 0.4 | -0.9 | 58.0* | 0
CN1c2ccccc2-c2nc3ccccc3n2C1c1ccncc1 (stereo not drawn) | 95.8* | 0 | 6.3 | 95.1* | 0
